The results in this text go back to PubChem BioAssay (Tox21).

Several values for one entry are separate records, joined by “and”; a condition that tells them apart may be missing. Equal values may be shown once. Records with an inconclusive call do not appear. Where a call stands in place of a potency, no number is given. The source holds several records for some structures; these can differ, active in one and inactive in another. Activity calls are given as the source filed them. Calls follow the shape of the dose curve; as a rule, active = well fitted activation curve with a large enough effect in the repeat runs; inconclusive = weak or mixed curves; inactive = no such curve, though single readings can be large or run the other way.
Potency is read from the fitted curve at half-maximal effect.

For the experiment, the target named is Nuclear receptor subfamily 1 group I member 2 (Homo sapiens) (UniProt O75469). The experiment is described as follows: Human pregnane X receptor (PXR) small molecule agonists, qHTS assay (AID 1346982). Also: nearly all actives have a fitted effect of over 35% in size. To be noted: PXR-Luc HepG2, CYP3A4 luciferase reporter, 24 h; series mostly up to 92.4 µM. The source says: National Center for Advancing Translational Sciences [NCATS]
Nuclear receptor subfamily 1 group I member 2 (Homo sapiens), sequence (O75469 whole entry, looked up): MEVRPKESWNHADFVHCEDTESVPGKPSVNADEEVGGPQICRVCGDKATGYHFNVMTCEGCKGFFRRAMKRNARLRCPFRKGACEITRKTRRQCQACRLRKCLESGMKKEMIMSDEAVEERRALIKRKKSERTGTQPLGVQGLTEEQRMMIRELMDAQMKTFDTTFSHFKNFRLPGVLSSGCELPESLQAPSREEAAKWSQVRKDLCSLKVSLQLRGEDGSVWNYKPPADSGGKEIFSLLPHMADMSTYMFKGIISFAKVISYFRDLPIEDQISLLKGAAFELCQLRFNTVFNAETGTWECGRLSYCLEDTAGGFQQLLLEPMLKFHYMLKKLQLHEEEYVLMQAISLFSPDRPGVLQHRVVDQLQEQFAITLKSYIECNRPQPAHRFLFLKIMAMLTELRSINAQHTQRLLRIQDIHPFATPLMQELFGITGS
NIH Chemical Genomics Center [NCGC]
U.S. Environmental Protection Agency [EPA]
National Institutes of Environmental Health Sciences [NIEHS]
National Toxicology Program [NTP]
The human pregnane X receptor (hPXR) regulates the expression of several drug metabolizing enzymes and induction of these proteins is a major mechanism for developing drug resistance in cancer. One such key enzyme catalyzing the drug metabolism is cytochrome P450 3A4 (CYP3A4). Changes in CYP3A4 expression affect drug metabolism, thereby reducing the therapeutic efficacy and altering toxicological response to a drug and which finally causes adverse drug interaction. To screen Tox21 libraries for compounds that activate hPXR-mediated CYP3A4 gene expression, PXR-Luc HepG2 cells were used.
PXR-Luc HepG2 cells were dispensed at 2,000 per well in 5uL of assay medium containing 5% charcoal-stripped FBS into white solid bottom 1536-well plates (Corning Life Sciences, Corning, NY) using a Multidrop Combi (Thermo Scientific, Waltham, MA) dispenser. The assay plates were incubated at 37 C and 5% CO2 for 5hr, and then 23nL of compounds dissolved in DMSO and positive control were transferred using a Pintool station (Wako, San Diego, CA). The assay plates were incubated at 37C and 5% CO2 for 24hr. For luciferase read, 4uL of ONE-Glo reagent (Promega Corporation, Madison, WI) was added to each well of the assay plates using Flying Reagent Dispenser (FRD, Aurora Discovery, San Diego, CA) and incubated the assay plates at room temperature for 30min. The luminescence signal was quantified using a ViewLux plate reader (Perkin Elmer, Shelton, CT).
For orientation: qHTS replaces the single test concentration by a dilution series.
In the case of `C[C@](N)(Cc1ccc(O)c(O)c1)C(=O)O`, the Potency entry is “inactive”. The value for `Cc1ncc([N+](=O)[O-])n1C` was “inactive”; that for `CC(=O)Nc1c(I)c(NC(C)=O)c(I)c(C(=O)O)c1I` was 24.3 µM (active) and inactive. In the case of `Cc1cc(C)nc(NS(=O)(=O)c2ccc(N)cc2)n1`, the Potency entry is “inactive”. For `O=C1OC2(c3ccccc31)c1cc(Br)c(O)c(Br)c1Oc1c2cc(Br)c(O)c1Br`, the Potency entry was “inactive”.

As to `CN(C)CCOC(c1ccccc1)c1ccccc1`, the Potency was 54.8 µM (active) and inactive.

For `CC(O)(P(=O)(O)O)P(=O)(O)O`, the Potency result is “inactive”. The value for `CC(=O)C(=O)O` was “inactive”; that for `O=C1O[C@H]([C@@H](O)CO)C(O)=C1O` was “inactive”; that for `C1CCC(C(CC2CCCCN2)C2CCCCC2)CC1` (stereo not given) was 6.68 µM (active). For the compound `CN(C)C(=S)SC(=S)N(C)C`, the Potency was 1.98 µM (active) and inactive.

On to `C=C(C)C(=O)OCC(C)O` (stereo not given), for which the Potency entry is “inactive”. On to `Cc1ncc([N+](=O)[O-])n1CCO`, for which the Potency result was “inactive”.

As for `CN(C)CCOC(C)(c1ccccc1)c1ccccn1` (stereo not given), the Potency result is “inactive”. Consider `O=C(O)CC(O)C(=O)O` (stereo not given), for which the Potency entry was “inactive”. `COc1ccc2cc(S(=O)(=O)N[C@H](CC(=O)N[C@H](Cc3ccc(CN4[C@H](C)CCC[C@@H]4C)cc3)C(=O)N(C)C(C)C)c3ccc4c(c3)OCO4)ccc2c1`: the Potency entry is “inactive”.

Regarding `CCN(CC)C(=O)c1cccc(C)c1`, the Potency entry is “inactive”.

As to `O=S1(=O)OC(c2ccc(O)cc2)(c2ccc(O)cc2)c2ccccc21`, the Potency entry is “inactive”. Then `CCCCCCc1ccc(O)cc1O`, with 68.8 µM (active) and inactive.

Regarding `CC12CCC(CC1)C(C)(C)O2`, the Potency result is “inactive”. Then `Nc1ccc(O)c([N+](=O)[O-])c1`, with 19.3 µM (active); and `NC1CCCCC1`, with “inactive”; and `O=C1c2c(O)cccc2Cc2cccc(O)c21`, with “inactive”. Then `NS(=O)(=O)O`, with “inactive”; and `CN(C)C(=O)Nc1ccc(Cl)c(Cl)c1`, with 60.9 µM (active) and 48.6 µM (active) and inactive. Then `CN1[C@@H]2CC(OC(=O)[C@H](CO)c3ccccc3)C[C@H]1[C@@H]1O[C@@H]12` (stereo not given in full), with “inactive”; and `CN1CCC[C@H]1c1cccnc1`, with “inactive”. `CCOC(N)=O`: the Potency result was “inactive”. Turning to `COc1ccc(OC(F)(F)F)cc1CN[C@H]1CCCN[C@H]1c1ccccc1`, the Potency was 4.86 µM (active). The value for `Nc1ccc([N+](=O)[O-])cc1O` was 61.1 µM (active); that for `CCCCCCCC(=O)OCC(COC(=O)CCCCCCC)OC(=O)CCCCCCC` was “inactive”.

`Nc1c(N=Nc2ccc(-c3ccc(N=Nc4cc(S(=O)(=O)O)c5ccccc5c4N)cc3)cc2)cc(S(=O)(=O)O)c2ccccc12`: the Potency entry was “inactive”.

For `CCOc1ccc(NC(C)=O)cc1`, the Potency entry is “inactive”. The value for `Cc1cccc(C)c1` was “inactive”. Then `CC(=O)CCC(=O)O`, with “inactive”. Consider `CCCc1cc(=O)[nH]c(=S)[nH]1`, for which the Potency result was “inactive”. Turning to `CCCCCCCCCCCC[N+](C)(C)Cc1ccccc1`, the Potency result was “inactive”. For the compound `F[B-](F)(F)F`, the Potency entry was “inactive”. As for `O=C(O)c1ccccc1`, the Potency result was “inactive”. The value for `NS(=O)(=O)c1cc2c(cc1Cl)NCNS2(=O)=O` was “inactive”.
